# Laboratory results taken from the supplement of paper PMC10037445.
# Whole data set: some 2,900 compounds, median “NF-kB SEAP reporter activity, fold change vs agonist alone” near 0.99, cut for the highest 2% near 2.6. This excerpt belongs to a sample that is enriched for the highest values.
# Tests used:
# RAW-Dual [1] = test: NF-kB SEAP reporter activity, fold change vs agonist alone; cytotoxicity flag (confluency mask): not cytotoxic; higher = enhanced NF-kB activity
# Summary of the method: (§1)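 RAW-Dual macrophages were seeded in DMEM at 50,000 cells/well in 384-well plates, given 50 nL of library stock by pin tool, and given a PRR agonist 1 h later. Plates were held at 37 °C, 5% CO2 for 20 hours, after which supernatant was read for IRF by QuantiLuc luminescence and for NF-κB by QuantiBlue absorbance at 620 nm. Reporter activity is expressed as fold change over wells that received agonist alone. A well was called cytotoxic when IncuCyte confluency fell below 70% of agonist controls in both mask sets.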
# RAW-Dual [2] = test: NF-kB SEAP reporter activity, fold change vs agonist alone; higher = enhanced NF-kB activity
# Summary of the method: as §1
# RAW-Dual [3] = test: NF-kB SEAP reporter activity, fold change vs agonist alone; cytotoxicity flag (confluency mask): cytotoxic (confluency <70% of control); higher = enhanced NF-kB activity
# Summary of the method: as §1
# [4] = agonist: ODN 1826 (TLR9) 0.5 ug/mL
# [5] = agonist: Pam2CSK4 (TLR2/6) 0.1 ug/mL
# [6] = agonist: Pam3CSK4 (TLR2/1) 0.1 ug/mL
# [7] = library stock concentration (final ~1000-fold dilution): 10 mM, cytotoxicity flag (confluency mask): not cytotoxic, agonist: Imiquimod (TLR7) […]
# [8] = library stock concentration (final ~1000-fold dilution): 10 mM, cytotoxicity flag (confluency mask): not cytotoxic, agonist: MPLA (TLR4) […]
# [9] = library stock concentration (final ~1000-fold dilution): 10 mM, cytotoxicity flag (confluency mask): cytotoxic (confluency <70% of control), agonist: MPLA (TLR4) […]
structure (smiles),measurement,setting,value
CC(C)(Cc1ccc2ccccc2c1)NCC(O)COc1cccc(Cl)c1C#N (centres undefined) (library stock concentration (final ~1000-fold dilution): 10 mM),NF-kB SEAP reporter activity,RAW-Dual [1]; agonist: LPS (TLR4) 0.1 ug/mL,0.273
same,NF-kB SEAP reporter activity,RAW-Dual [1]; [4],0.962
same,NF-kB SEAP reporter activity,RAW-Dual [1]; [5],0.164
same,NF-kB SEAP reporter activity,RAW-Dual [1]; [6],1.03
CC(C)(Cc1ccc2ccccc2c1)NCC(O)COc1cccc(Cl)c1C#N (centres undefined),NF-kB SEAP reporter activity,RAW-Dual [2]; [7],0.896
same,NF-kB SEAP reporter activity,RAW-Dual [2]; [8],0.972
CCCCCCCCCC(=O)NC(Cc1c[nH]c2ccccc12)C(=O)NC(CC(N)=O)C(=O)NC(CC(=O)O)C(=O)NC1C(=O)NCC(=O)NC(CCCN)C(=O)NC(CC(=O)O)C(=O)NC(C)C(=O)NC(CC(=O)O)C(=O)NCC(=O)NC(CO)C(=O)NC(C(C)CC(=O)O)C(=O)NC(CC(=O)c2ccccc2N)C(=O)OC1C (centres undefined),NF-kB SEAP reporter activity,RAW-Dual [2]; [7],0.826
same,NF-kB SEAP reporter activity,RAW-Dual [2]; [8],0.855
CCCCCCCCCC(=O)NC(Cc1c[nH]c2ccccc12)C(=O)NC(CC(N)=O)C(=O)NC(CC(=O)O)C(=O)NC1C(=O)NCC(=O)NC(CCCN)C(=O)NC(CC(=O)O)C(=O)NC(C)C(=O)NC(CC(=O)O)C(=O)NCC(=O)NC(CO)C(=O)NC(C(C)CC(=O)O)C(=O)NC(CC(=O)c2ccccc2N)C(=O)OC1C (centres undefined) (library stock concentration (final ~1000-fold dilution): 10 mM),NF-kB SEAP reporter activity,RAW-Dual [1]; agonist: LPS (TLR4) 0.1 ug/mL,1.33
same,NF-kB SEAP reporter activity,RAW-Dual [1]; [4],1.01
same,NF-kB SEAP reporter activity,RAW-Dual [1]; [5],1.05
same,NF-kB SEAP reporter activity,RAW-Dual [1]; [6],1.19
CC(=O)OC(CC=C(C)C)C1=CC(=O)c2c(O)ccc(O)c2C1=O (centres undefined),NF-kB SEAP reporter activity,"RAW-Dual [2]; library stock concentration (final ~1000-fold dilution): 2 mM, cytotoxicity flag (confluency mask): not cytotoxic, agonist: Imiquimod (TLR7) […]",0.978
same,NF-kB SEAP reporter activity,"RAW-Dual [2]; library stock concentration (final ~1000-fold dilution): 2 mM, cytotoxicity flag (confluency mask): not cytotoxic, agonist: MPLA (TLR4) […]",0.978
CC(=O)OC(CC=C(C)C)C1=CC(=O)c2c(O)ccc(O)c2C1=O (centres undefined) (library stock concentration (final ~1000-fold dilution): 2 mM),NF-kB SEAP reporter activity,RAW-Dual [1]; agonist: LPS (TLR4) 0.1 ug/mL,0.479
same,NF-kB SEAP reporter activity,RAW-Dual [1]; [4],0.647
same,NF-kB SEAP reporter activity,RAW-Dual [1]; [5],0.257
same,NF-kB SEAP reporter activity,RAW-Dual [1]; [6],0.408
O=c1cc(-c2ccccc2)oc2c1ccc1ccccc12,NF-kB SEAP reporter activity,RAW-Dual [2]; [8],1.2
O=c1cc(-c2ccccc2)oc2c1ccc1ccccc12 (library stock concentration (final ~1000-fold dilution): 10 mM),NF-kB SEAP reporter activity,RAW-Dual [1]; agonist: LPS (TLR4) 0.1 ug/mL,0.691
same,NF-kB SEAP reporter activity,RAW-Dual [1]; [4],0.933
same,NF-kB SEAP reporter activity,RAW-Dual [1]; [5],0.846
same,NF-kB SEAP reporter activity,RAW-Dual [1]; [6],0.982
C#CCNC1CCc2ccccc21 (centres undefined),NF-kB SEAP reporter activity,RAW-Dual [2]; [7],0.916
same,NF-kB SEAP reporter activity,RAW-Dual [2]; [8],1.14
C#CCNC1CCc2ccccc21 (centres undefined) (library stock concentration (final ~1000-fold dilution): 10 mM),NF-kB SEAP reporter activity,RAW-Dual [1]; agonist: LPS (TLR4) 0.1 ug/mL,1.06
same,NF-kB SEAP reporter activity,RAW-Dual [1]; [4],0.931
same,NF-kB SEAP reporter activity,RAW-Dual [1]; [5],1.04
same,NF-kB SEAP reporter activity,RAW-Dual [1]; [6],1.08
O=C1Nc2ccc(Cl)cc2C(C#CC2CC2)(C(F)(F)F)O1 (centres undefined) (library stock concentration (final ~1000-fold dilution): 10 mM),NF-kB SEAP reporter activity,RAW-Dual [3]; agonist: LPS (TLR4) 0.1 ug/mL,0.632
same,NF-kB SEAP reporter activity,RAW-Dual [3]; [4],0.547
same,NF-kB SEAP reporter activity,RAW-Dual [3]; [5],0.614
same,NF-kB SEAP reporter activity,RAW-Dual [3]; [6],0.542
O=C1Nc2ccc(Cl)cc2C(C#CC2CC2)(C(F)(F)F)O1 (centres undefined),NF-kB SEAP reporter activity,RAW-Dual [2]; [9],0.748
CCCC(NC1CCc2cc(F)cc(F)c2C1)C(=O)Nc1cn(C(C)(C)CNCC(C)(C)C)cn1 (centres undefined) (library stock concentration (final ~1000-fold dilution): 10 mM),NF-kB SEAP reporter activity,RAW-Dual [1]; agonist: LPS (TLR4) 0.1 ug/mL,0.636
same,NF-kB SEAP reporter activity,RAW-Dual [1]; [4],0.316
same,NF-kB SEAP reporter activity,RAW-Dual [1]; [5],0.723
same,NF-kB SEAP reporter activity,RAW-Dual [1]; [6],0.298
CCCC(NC1CCc2cc(F)cc(F)c2C1)C(=O)Nc1cn(C(C)(C)CNCC(C)(C)C)cn1 (centres undefined),NF-kB SEAP reporter activity,RAW-Dual [2]; [7],0.373
same,NF-kB SEAP reporter activity,RAW-Dual [2]; [8],0.669
CC(=O)NC(CC(C)C)C(=O)NC(CC(C)C)C(=O)NC(C=O)CCCNC(=N)N (centres undefined) (library stock concentration (final ~1000-fold dilution): 10 mM),NF-kB SEAP reporter activity,RAW-Dual [1]; agonist: LPS (TLR4) 0.1 ug/mL,1.01
same,NF-kB SEAP reporter activity,RAW-Dual [1]; [4],1.02
same,NF-kB SEAP reporter activity,RAW-Dual [1]; [5],1.08
same,NF-kB SEAP reporter activity,RAW-Dual [1]; [6],1.15
CC(=O)NC(CC(C)C)C(=O)NC(CC(C)C)C(=O)NC(C=O)CCCNC(=N)N (centres undefined),NF-kB SEAP reporter activity,RAW-Dual [2]; [7],0.983
same,NF-kB SEAP reporter activity,RAW-Dual [2]; [8],1.09
CN1C2=C3N=c4ccccc4=C3CCN2C(=O)c2ccccc21 (library stock concentration (final ~1000-fold dilution): 10 mM),NF-kB SEAP reporter activity,RAW-Dual [1]; agonist: LPS (TLR4) 0.1 ug/mL,1.05
same,NF-kB SEAP reporter activity,RAW-Dual [1]; [4],0.339
same,NF-kB SEAP reporter activity,RAW-Dual [1]; [5],0.824
same,NF-kB SEAP reporter activity,RAW-Dual [1]; [6],1.1
CN1C2=C3N=c4ccccc4=C3CCN2C(=O)c2ccccc21,NF-kB SEAP reporter activity,RAW-Dual [2]; [7],1.62
same,NF-kB SEAP reporter activity,RAW-Dual [2]; [8],1.83
Cc1cc2c(C(N)=O)cccc2n1-c1nc2c(c(NCc3ccccc3)n1)COCC2 (library stock concentration (final ~1000-fold dilution): 10 mM),NF-kB SEAP reporter activity,RAW-Dual [3]; agonist: LPS (TLR4) 0.1 ug/mL,0.298
same,NF-kB SEAP reporter activity,RAW-Dual [3]; [4],0.325
same,NF-kB SEAP reporter activity,RAW-Dual [3]; [5],0.0795
same,NF-kB SEAP reporter activity,RAW-Dual [3]; [6],0.159
Cc1cc2c(C(N)=O)cccc2n1-c1nc2c(c(NCc3ccccc3)n1)COCC2,NF-kB SEAP reporter activity,"RAW-Dual [2]; library stock concentration (final ~1000-fold dilution): 10 mM, cytotoxicity flag (confluency mask): cytotoxic (confluency <70% of control), agonist: Imiquimod (TLR7) […]",0.297
same,NF-kB SEAP reporter activity,RAW-Dual [2]; [9],0.302
CC(C)=CCC[C@](C)(O)[C@H]1CC[C@]2(C)[C@@H]3CCC4C(C)(C)[C@@H](O)CC[C@]4(C)[C@H]3C[C@@H](O)[C@@]12C (some centres undefined) (library stock concentration (final ~1000-fold dilution): 10 mM),NF-kB SEAP reporter activity,RAW-Dual [1]; agonist: LPS (TLR4) 0.1 ug/mL,1.41
same,NF-kB SEAP reporter activity,RAW-Dual [1]; [4],0.693
same,NF-kB SEAP reporter activity,RAW-Dual [1]; [5],0.848
same,NF-kB SEAP reporter activity,RAW-Dual [1]; [6],0.882
CC(C)=CCC[C@](C)(O)[C@H]1CC[C@]2(C)[C@@H]3CCC4C(C)(C)[C@@H](O)CC[C@]4(C)[C@H]3C[C@@H](O)[C@@]12C (some centres undefined),NF-kB SEAP reporter activity,RAW-Dual [2]; [7],0.934
same,NF-kB SEAP reporter activity,RAW-Dual [2]; [8],1.14
O=c1cc(-c2ccc(O)cc2)oc2c(C3OCC(O)C(O)C3O)c(O)c(C3OC(CO)C(O)C(O)C3O)c(O)c12 (centres undefined),NF-kB SEAP reporter activity,RAW-Dual [2]; [7],1.02
same,NF-kB SEAP reporter activity,RAW-Dual [2]; [8],1.05
O=c1cc(-c2ccc(O)cc2)oc2c(C3OCC(O)C(O)C3O)c(O)c(C3OC(CO)C(O)C(O)C3O)c(O)c12 (centres undefined) (library stock concentration (final ~1000-fold dilution): 10 mM),NF-kB SEAP reporter activity,RAW-Dual [1]; agonist: LPS (TLR4) 0.1 ug/mL,1.45
same,NF-kB SEAP reporter activity,RAW-Dual [1]; [4],1.03
same,NF-kB SEAP reporter activity,RAW-Dual [1]; [5],1.08
same,NF-kB SEAP reporter activity,RAW-Dual [1]; [6],1.08
CCn1cc(-c2cccc(C(F)(F)F)c2)c2sc(C(=N)NC3CCS(=O)(=O)CC3)cc2c1=O (library stock concentration (final ~1000-fold dilution): 10 mM),NF-kB SEAP reporter activity,RAW-Dual [3]; agonist: LPS (TLR4) 0.1 ug/mL,3.13
same,NF-kB SEAP reporter activity,RAW-Dual [3]; [4],0.721
same,NF-kB SEAP reporter activity,RAW-Dual [3]; [5],1.15
same,NF-kB SEAP reporter activity,RAW-Dual [3]; [6],1.12
